Only some compounds are listed: those with a hit (about 0.95% of all), similar ones and a draw of the others.
RE007 growth inh: less growth of the S. pombe RE007 Vpr strain; S. pombe RE007 Vpr strain, BacTiter-Glo ATP luminescence, 24 h; Potency, µM (highest dose often 92.2 µM), for the others: at the highest dose activity change, negative = less growth, usual class: inhibitors; 0.21% of 360,000 active; active = well fitted falling curve with a large enough effect; inconclusive = small, poorly fitted or top-dose-only effect; inactive = no such curve, though single readings can be large or run the other way; also: nearly all actives have a fitted effect of over 50% in size
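Fission yeast strain RE007, carrying one chromosomally integrated HIV-1 vpr copy, was seeded at OD 0.01 in PMG+AL medium with 23 nL pinned compound. After 24 h at 30 °C and 99% humidity, viability was read by BacTiter-Glo luminescence.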
Tb PYK inh: T. brucei pyruvate kinase inhibition; Q57TT1; TbPYK enzyme, Kinase-Glo Plus ATP luminescence, 45 min; Potency, µM (highest dose often 76.8 µM), for inactives: top-dose activity, negative = inhibition, hits mostly inhibitors; 0.12% of 410,000 active; also: nearly all actives have a fitted effect of over 50% in size
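Glycolytic pyruvate kinase of T. brucei was incubated with substrate, test compound and 130 uM ADP for 45 minutes at room temperature. Luminescent Kinase-Glo Plus signal was measured after 10 minutes.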
LmPK inh: inhibitors of Leishmania mexicana pyruvate kinase. Potency, µM (series often up to 57.5 µM), for the others: at the highest dose activity change, negative = inhibition, actives largely listed as inhibitors. 0.37% of 290,000 active. Q27686. purified LmPK, Kinase-Glo ATP luminescence, 1 h
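Purified LmPK (0.1 nM) converted ADP (0.1 mM) to ATP with PEP (0.5 mM) in imidazole buffer pH 7.2 with KCl and MgCl2, 1 h at room temperature. ATP was read by Kinase-Glo luminescence; data normalized to uninhibited and no-enzyme controls.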
Giardia FBPA inh-1: Giardia lamblia aldolase inhibition; purified Giardia FBPA; Potency, µM (series often up to 59.6 µM), for the others: top-dose activity, negative = inhibition, most hits filed as inhibitors; 0.71% of 290,000 active; AID 2451; also: nearly all actives have a fitted effect of over 55% in size
Target sequence (A8B2U2 whole entry, looked up): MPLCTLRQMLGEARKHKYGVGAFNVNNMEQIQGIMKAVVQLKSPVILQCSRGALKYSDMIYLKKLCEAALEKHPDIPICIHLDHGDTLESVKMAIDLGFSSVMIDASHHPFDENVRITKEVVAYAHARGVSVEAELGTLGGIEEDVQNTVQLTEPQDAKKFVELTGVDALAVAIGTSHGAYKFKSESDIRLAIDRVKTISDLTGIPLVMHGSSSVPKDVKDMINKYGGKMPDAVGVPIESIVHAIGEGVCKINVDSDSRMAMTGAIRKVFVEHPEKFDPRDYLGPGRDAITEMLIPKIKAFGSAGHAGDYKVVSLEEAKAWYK
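40 nM FBPA preincubated 10 min at RT with compound (up to 57.5 uM final), then substrate plus GAPDH/TPI/NAD/arsenate coupling and diaphorase/resazurin added. Fluorescence read after 20 min at RT, 525/598 nm.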
Giardia growth: inhibitors of Giardia lamblia growth; AID 2785; Potency, µM (titrated, usually from 57.5 µM), inactives show at the highest dose activity change, negative = inhibition, hits mostly inhibitors; Giardia lamblia trophozoite growth inhibition; shares compounds with Giardia FBPA inh-1; 5% of 1,500 active;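 also: trophozoites exposed to compound for 48 h at 37 °C; nearly all actives have a fitted effect of over 70% in size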
Mammal cell tox: toxic to mammalian cells in Giardia aldolase counter-screen; 4% of 1,500 active; Potency, µM (titrated, usually from 57.5 µM), for the others: at the top dose viability change, negative = toxicity, usual class: inhibitors; shares compounds with Giardia FBPA inh-1; mammalian cell viability counter-screen, qHTS; AID 2786;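 also: Chinese hamster ovary cells used as mammalian cytotoxicity surrogate; viability measured as cellular ATP by luminescence; compound exposure lasted 48 h before reading; nearly all actives have a fitted effect of over 60% in size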
Giardia FBPA inh-2: confirmation of Giardia fructose-bisphosphate aldolase inhibitors; shares compounds with Giardia FBPA inh-1; purified Giardia aldolase enzyme activity, qHTS; Potency, µM (top dose mostly 57.5 µM), for inactives: at the top dose activity change, negative = inhibition, usual class: inhibitors; 5% of 1,500 active; AID 2787; also: nearly all actives have a fitted effect of over 45% in size
Rabbit aldolase: selectivity test for Giardia aldolase inhibitors: rabbit aldolase; shares compounds with Giardia FBPA inh-1; Rabbit muscle FBPA enzyme inhibition, selectivity counter-screen; Potency, µM (highest dose often 57.5 µM), without a hit: at the top dose activity, negative = inhibition, most hits filed as inhibitors; 4% of 1,500 active; AID 2794; also: nearly all actives have a fitted effect of over 60% in size
Target sequence (P00883 whole entry, looked up): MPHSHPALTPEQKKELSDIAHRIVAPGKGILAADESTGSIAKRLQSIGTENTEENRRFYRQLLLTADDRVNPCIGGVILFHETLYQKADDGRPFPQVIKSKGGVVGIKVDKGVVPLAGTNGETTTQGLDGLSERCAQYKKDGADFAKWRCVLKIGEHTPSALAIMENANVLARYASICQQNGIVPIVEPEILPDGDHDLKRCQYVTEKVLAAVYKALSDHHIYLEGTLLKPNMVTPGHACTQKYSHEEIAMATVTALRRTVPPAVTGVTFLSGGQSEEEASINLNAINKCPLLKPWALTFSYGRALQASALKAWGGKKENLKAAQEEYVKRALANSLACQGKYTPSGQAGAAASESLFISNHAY
GAPDH coupling: GAPDH inhibition flagged for Giardia aldolase hits; Potency, µM (doses to about 57.5 µM), without a hit: at the highest dose activity change, negative = inhibition, usual class: inhibitors; GAPDH coupling enzyme counterscreen, biochemical, qHTS; shares compounds with Giardia FBPA inh-1; 6% of 1,500 active; also: nearly all actives have a fitted effect of over 55% in size
An asterisk follows results filed as active; ? = inconclusive; / = no result given; [ ] = another dose, or the depositor's remark. Unless noted, calls follow the shape of the dose curve; as a rule, active = well fitted curve in the direction sought with a large enough effect; inconclusive = small, poorly fitted or top-dose-only effect, or another doubt; inactive = no such curve, though single readings can be large; an effect the other way counts as inactive or inconclusive. % is scaled to controls: 0 for no effect and ±100 for the full control effect; potency is read from the fitted curve at half-maximal effect.

SMILES	RE007 growth inh	Tb PYK inh	LmPK inh	Giardia FBPA inh-1	Giardia growth	Mammal cell tox	Giardia FBPA inh-2	Rabbit aldolase	GAPDH coupling
c1ccc(Oc2cccc(OCCn3cncn3)c2)cc1	15.8%	1.9%	-14.4%	?	/	/	/	/	/
CCCCCCCCCCCCCCCC(=O)O[C@H]1[C@@H](O)[C@@H](O)[C@@H]([C@H](NC(=O)[C@@H]2C[C@@H](CCC)CN2C)[C@H](C)Cl)O[C@@H]1SC	/	5.4%	/	/	/	/	/	/	/
Brc1cccc(OCCCCn2cncn2)c1	-3.7%	13.7%	-11.4%	28.2µM*	13.5%	14.7%	0.0%	0.0%	7.5%
Cn1c(=S)c2[nH]c(SCCN3CCCC3)nc2n(C)c1=O	/	-18.0%	3.5%	11.2µM*	11.5%[10.4 µM]	18.6%	1.4%	-2.9%	1.7%
COc1ccc(CNC(=O)CCCCCn2c(=O)[nH]c3ccccc3c2=O)cc1	/	2.1%	/	/	/	/	/	/	/
N/C(=N\OC(=O)c1cc(Br)ccc1Cl)c1ccccn1	-28.3%	1.2%	-18.3%	1.2%	/	/	/	/	/
Cc1ccc(/C(N)=N/OC(=O)c2ccco2)cc1	-28.2%	-8.6%	?	1.7%	/	/	/	/	/
Cc1cccc(N=Nc2ccc(O)c3ncccc23)c1	?	-18.7%	-11.1%	/	/	/	-19.7%	-17.6%	-13.3%
Cc1ccc(Nc2nc(NCCO)c3ccccc3n2)cc1C	-19.6%	1.1%	-2.9%	25.1µM*	4.4%[10.4 µM]	?	-1.5%	3.8%	-15.6%
CC1CN(Cc2c(O)ccc3c(=O)c(-c4ccccc4)coc23)CC(C)O1 (stereo not given)	5.1%	-3.8%	-5.6%	0.4%	/	/	/	/	/
CN(C)CCCCOc1ccccc1F	3.3%	21.4%	1.5%	19.9µM*	?	8.8%	3.8%	11.4%	-7.3%
CC(=O)c1cnc2cc(C)nn2c1C	18.7%	-8.1%	-3.7%	0.4%	/	/	/	/	/
Cc1cc(C)c2c(NC(=S)NC(=O)c3ccccc3)nn(C)c2n1	-7.5%	-0.4%	1.0%	17.7µM*	-11.7%[10.4 µM]	-12.0%	9.8%	4.9%	9.6%
CCCCc1cc(=O)oc2cc(C)c3c(C)coc3c12	/	6.0%	/	/	/	/	/	/	/
CC1CCCC/C1=N\NC(=S)Nc1cccnc1 (stereo not given)	-3.3%	-13.9%	11.3%	17.7µM*	24.3%	-0.4%	-3.8%	2.4%	3.6%
C=CCNC(=S)NNc1nc2sc3c(c2c(=O)[nH]1)CC(C)(C)OC3	18.8%	-16.1%	0.9%	1.26µM*	?	-0.2%	2.4%	6.1%	4.3%
O=C(Cn1cnc2c(oc3ccccc32)c1=O)Nc1ccccc1C(F)(F)F	/	3.7%	/	/	/	/	/	/	/
CCOc1ccc(N=Nc2ccc(O)c3ncccc23)cc1	-7.8%	-5.6%	-5.9%	-8.4%	16.7%[38.3 µM]	-25.4%	?	-7.5%	-21.6%
CCn1nc(C)cc1-c1nnc(SCC(=O)Nc2ccccc2)n1CCCOC	-12.1%	-1.1%	-1.3%	2.8%	/	/	/	/	/
O=C(CSc1n[nH]c(-c2cccnc2)n1)Nc1ccc(Br)cc1	-2.6%	13.6%	4.1%	14.1µM*	?	25.4%	13.4%	5.7%	24.1%
CC1CC(C)CN(C(=O)C(C)N(C)CC(=O)Nc2ccc(Cl)cc2)C1 (stereo not given)	-16.3%	41.5%	-1.3%	19.9µM*	-4.5%	-12.2%	-2.4%	5.1%	6.1%
COc1ccccc1Nc1nc(NCCO)c2ccccc2n1	/	/	-1.5%	8.2%	/	/	/	/	/
O=S(=O)(c1cccc(-c2n[nH]c(=S)n2Cc2ccccc2)c1)N1CCOCC1	15.6%	?	-8.5%	5.1%	/	/	/	/	/
O=C1NC(=O)C(=Cc2ccccc2[N+](=O)[O-])C(=O)N1	-5.1%	?	/	/	/	/	/	/	/
C=CS(=O)(=O)O	/	-6.7%	/	/	/	/	/	/	/
SMILES	RE007 growth inh	Tb PYK inh	LmPK inh	Giardia FBPA inh-1	Giardia growth	Mammal cell tox	Giardia FBPA inh-2	Rabbit aldolase	GAPDH coupling
O=[N+]([O-])c1ccc(N/N=C/c2ccc[nH]2)cc1	0.0%	-3.8%	-22.7%	17.7µM*	0.0%[10.4 µM]	1.3%	-26.2%	-18.4%	?
O=[N+]([O-])c1cc2c(cc1CN1CCN(CCOCCO)CC1)OCO2	0.1%	-5.2%	-5.7%	10µM*	-3.1%[10.4 µM]	8.9%	-18.0%	4.6%	1.8%
Cn1c(-n2cccc2)c(-c2c(-c3ccc(F)cc3)[nH]c3c2c(=O)[nH]c(=O)n3C)c(=O)[nH]c1=O	/	-4.8%	/	/	/	/	/	/	/
COc1ccc(/C=C2\C(=O)ON=C2c2ccccc2)cc1	?	-24.7%	0.5%	-8.4%	/	/	/	/	/
Cc1ccc(CONC(=O)c2cccc([N+](=O)[O-])c2)cc1	-7.4%	2.6%	/	/	/	/	/	/	/
COc1cccc(CCc2nnc(CCC(=O)N3CCN(Cc4ccccn4)CC3)o2)c1	6.0%	10.3%	-0.8%	5.61µM*	-1.4%[38.3 µM]	-7.3%	-6.5%	3.9%	1.6%
COc1cccc(CN(C)CC(=O)Nc2cccc3ccccc23)c1	-17.1%	-7.0%	0.9%	17.7µM*	2.4%[10.4 µM]	-9.3%	1.7%	4.7%	8.1%
COCCNC(=O)CNC(c1ccccc1)c1ccccc1	/	/	-10.4%	19.9µM*	11.2%	-9.3%	1.2%	4.1%	6.9%
